# Records with an inconclusive call do not appear. Unmarked numbers belong to inactive results. Activity calls are given as the source filed them. Calls come from the whole dose curve; as a rule, active = well fitted inhibition curve with a large enough effect; inconclusive = small, poorly fitted or top-dose-only effect; inactive = flat fitted curve, though single readings scatter.
# Target: Dual specificity protein kinase CLK4 (Homo sapiens) (UniProt Q9HAZ1)
# Experiment: qHTS Assay for Inhibitors of CDC-like Kinase 4 (Kinase-Glo Assay) (AID 1770); note: nearly all actives have a fitted effect of over 65% in size
# Conditions: recombinant Clk4, Kinase-Glo ATP depletion luminescence; series mostly up to 66.7 µM; activity, negative = inhibition: at the top concentration
# Description: NIH Molecular Libraries Probe Production Centers Network [MLPCN] NIH Chemical Genomics Center [NCGC] MLPCN Grant: 1R03MH084827-01 Assay Submitter (PI): Tom Misteli NCGC Assay Overview: Clk4 (Invitrogen, cat# PV3839) was assayed using ATP and the RS repeat peptide (AnaSpec cat # 61722) as substrates. Following the Clk4 reaction, the remaining ATP levels were detected using Promega Kinase-Glo technology wherein the remaining ATP from the kinase reaction is detected using Ultra-Glo luciferase and D-luciferin which generates a bioluminescence signal from the ATP. The positive control for the assay was TG003 (Sigma-Aldrich, cat# 300801-52-9) which has been described as an inhibitor of Clk 4[1].
# NCGC Assay Protocol Summary: Two uL/well of substrate-buffer solution (100 uM RS peptide, 1 uM ATP, 25 mM Tris pH7.5, 10 mM MgCl2, 0.5 mM EGTA, 2.5 mM DTT, 0.01% Triton X-100 final concentration) was dispensed into 1536-well, assay plates (Greiner, solid white medium-binding plates) with Aurora Discovery BioRAPTR Flying Reagent Dispenser (FRD; Beckton-Dickenson). Using a Kalypsys pin tool equipped with a 1536-pin tool, 23 nL of compound solution was transferred to the assay plate. One uL/ well Clk4-buffer solution (25 nM Clk4, 25 mM Tris pH 7.5, 10 mM MgCl2, 0.5 mM EGTA, 2.5 mM DTT, 0.01% Triton X-100, final concentrations) was then added using the FRD yielding a total kinase reaction volume of 3 uL/ well. After 4.5 hours of room temperature incubation, 3 uL Kinase-Glo reagent was added for a final assay volume of 6 uL/ well. Luminescence was detected with the ViewLux plate reader (Perkin Elmer, Waltham, MA) after 5 min incubation using a 5 second exposure time and 2x binning.
# % is set by controls: 0 for no effect and ±100 for the full control effect; potency is the fitted concentration of half-maximal effect.
# Dual specificity protein kinase CLK4 (Homo sapiens), sequence (Q9HAZ1 whole entry, looked up): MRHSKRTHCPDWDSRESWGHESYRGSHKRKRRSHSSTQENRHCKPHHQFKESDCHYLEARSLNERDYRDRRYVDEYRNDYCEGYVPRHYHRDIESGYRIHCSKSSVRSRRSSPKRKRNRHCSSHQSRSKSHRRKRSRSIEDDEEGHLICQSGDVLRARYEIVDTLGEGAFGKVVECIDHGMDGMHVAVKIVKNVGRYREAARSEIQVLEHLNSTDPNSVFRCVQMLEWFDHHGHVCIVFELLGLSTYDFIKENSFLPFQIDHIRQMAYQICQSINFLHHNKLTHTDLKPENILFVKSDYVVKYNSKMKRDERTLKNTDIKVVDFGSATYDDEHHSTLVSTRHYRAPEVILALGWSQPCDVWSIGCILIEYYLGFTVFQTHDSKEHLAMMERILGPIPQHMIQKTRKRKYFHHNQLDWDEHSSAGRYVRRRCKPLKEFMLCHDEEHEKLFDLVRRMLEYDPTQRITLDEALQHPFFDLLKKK
Compound,"activity, negative = inhibition [%]",Potency
N#Cc1cccc(-c2nc3cnc(N4CCOCC4)nc3n(C3CC3)c2=O)c1,-25.8,
COc1ccc(CNc2ncnc3ccc(-c4cccc(NS(C)(=O)=O)c4)cc23)c(OC)c1,,11.2 µM (active)
COc1ccccc1CNc1nc(-c2c(C)noc2C)nc2ccccc12,-21.8,
COc1cccc(-c2cncnc2NC2CCNCC2)c1,-5.96,
COc1ccc(-n2c(=O)cnc3cnc(N(C)C)nc32)cc1,,11.2 µM (active)
O=c1cnc2cnc(Nc3ccccc3)nc2n1Cc1cccs1,,1.41 µM (active)
CC(=O)NCCNc1ncncc1-c1ccccc1C,1.57,
CN(C)Cc1ccccc1-c1nc(NC2CCNCC2)c2ccccc2n1,-4.04,
CN(Cc1ccco1)c1ncncc1-c1ccccc1Cl,-9.27,
COc1ccc(Oc2ncc3nc(C)c(=O)n(-c4ccccc4)c3n2)cc1,-11.4,
CN1CCN(c2ncc3nc(-c4cccs4)c(=O)n(-c4ccccc4)c3n2)CC1,-16.3,
COCCn1c(=O)cnc2cnc(N3CCN(C)CC3)nc21,-25.4,
COc1ccc(-c2nc3cnc(N4CCOCC4)nc3n(-c3ccccc3)c2=O)cc1,2.54,
COc1ccc(-c2nc3cnc(N4CCN(C)CC4)nc3n(-c3ccc(OC)cc3)c2=O)cc1,-22.4,
Cc1cnc(CNc2cc(-c3cccc(NS(C)(=O)=O)c3)ncn2)cn1,,25.1 µM (active)
COCCn1c(=O)c(C)nc2cnc(Oc3ccccc3)nc21,-0.732,
COCCn1c(=O)c(-c2ccccc2)nc2cnc(OC)nc21,-7.39,
COc1cccc(-c2cncnc2N(C)Cc2ccco2)c1,-22.2,
CS(=O)(=O)Nc1cccc(-c2ccc3ncnc(Nc4ccccc4)c3c2)c1,,15.8 µM (active)
c1ccc(CNc2cc(-c3cccnc3)ncn2)cc1,,10 µM (active)

Compound,"activity, negative = inhibition [%]",Potency
CN(Cc1ccco1)c1ncncc1-c1cccc(C#N)c1,-9.51,
CS(=O)(=O)Nc1cccc(-c2ccc3ncnc(NC4CCNCC4)c3c2)c1,,11.2 µM (active)
c1csc(CNc2ccnc(-c3ccoc3)n2)c1,-27.4,
Cc1noc(C)c1-c1cc(NCc2cccs2)ncn1,,11.2 µM (active)
CN(C)c1ncc2ncc(=O)n(CCc3ccccc3)c2n1,,6.31 µM (active)
COc1ccc(-n2c(=O)c(-c3cccs3)nc3cnc(N(C)C)nc32)cc1,-6.52,
COCCn1c(=O)c(-c2ccc(F)cc2)nc2cnc(N3CCOCC3)nc21,-3.1,
COCCn1c(=O)c(C)nc2cnc(Oc3ccc(OC)cc3)nc21,-2.91,
O=c1c(-c2ccc(F)cc2)nc2cnc(Oc3ccccc3)nc2n1C1CC1,0.979,
CN(C)c1ncc2nc(-c3cn(C)c4ccccc34)c(=O)n(C[C@H]3CCCO3)c2n1,-0.667,
COCCn1c(=O)c(-c2cccc(C#N)c2)nc2cnc(OC)nc21,-4.86,
CN1CCN(c2ncc3nc(-c4cc(F)cc(F)c4)c(=O)n(C)c3n2)CC1,-11.9,
Cc1nc2cnc(N3CCN(C)CC3)nc2n(CCC#N)c1=O,-5.14,
Cn1c(=O)c(-c2cc(F)cc(F)c2)nc2cnc(N3CCOCC3)nc21,-1.12,
COc1ccc(-n2c(=O)c(-c3cn(C)c4ccccc34)nc3cnc(N4CCOCC4)nc32)cc1,-21,
COc1ccc(-n2c(=O)c(-c3ccc(Cl)cc3)nc3cnc(N4CCNCC4)nc32)cc1,-5.27,
O=c1c(-c2ccc(Cl)cc2)nc2cnc(N3CCNCC3)nc2n1Cc1cccs1,-4.8,
CN1CCN(c2ncc3ncc(=O)n(C4CC4)c3n2)CC1,-7.13,
c1cncc(CNc2ccnc(-c3ccc4c(c3)OCO4)n2)c1,,0.0631 µM (active)
COCCNc1nc(-c2ccccc2Cl)nc2ccccc12,,15.8 µM (active)

# Source: PubChem BioAssay (NCATS)
